In PubChem BioAssay (EPA / NIEHS) one finds outcome and AC50 data, which are given here for 9 compounds.

Usually AC50 stands for the concentration giving half of the maximal activity seen.

Inconclusive results are not listed. Activity calls are given as the source filed them. Rule for the calls, unless noted: active = hit-call score of the fitted dose curve at least 0.9, where 1 is the maximum; inactive = score below 0.9.

The target in experiment [1] is human Peroxisome Proliferator-activated Receptor alpha (PPARa), PPARA (gene 5465) (UniProt Q07869). The experiment can be described thus: ATG_PPARa_TRANS: Attagene TRANS-FACTORIAL HepG2 Assay for human Peroxisome Proliferator-activated Receptor alpha (PPARa) (AID 2283001; active = hit-call score of the fitted dose curve at least 0.9, where 1 is the maximum). The procedure, abridged:
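HepG2, transient MRTU transfection, 24 h treatment. RT-PCR → FAM labelling → capillary electrophoresis. Fit vs DMSO, positive direction.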

Experiment [2] concerns the target Myc proto-oncogene protein (Homo sapiens) (UniProt P01106). The experiment can be described thus: ATG_Myc_CIS: Attagene CIS-FACTORIAL HepG2 Assay for human Myelocytomatosis (Myc) Proto-Oncogene Transcription Factor (AID 2282990). As to conditions: HepG2, Attagene cis-reporter transcription factor activity; actives raise or lower the signal. A digest of the protocol:
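Read-out: fluorescent reporter mRNA fragments resolved by capillary electrophoresis after RT-PCR. Human HepG2 liver cells carried transfected cis-element reporter units and were dosed for 24 h. Gain or loss of signal fitted relative to DMSO baseline.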

Experiment [3] can be described thus: ATG_NRF2_ARE_CIS: Attagene CIS-FACTORIAL HepG2 Assay for human Nuclear Factor Erythroid 2 Related Factor 2 (NFR2) response to Antioxidant Response Elements (ARE) (AID 2282992). As to conditions: HepG2 Attagene ARE/NRF2 reporter, transcription factor activity; actives raise or lower the signal. The procedure, abridged: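 Using transiently transfected HepG2 cells exposed for 24 h, reporter mRNA levels were determined by RT-PCR with fluorescent primer extension and capillary electrophoresis, analysed for gain or loss of signal against DMSO.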

Experiment [4] addresses Cellular tumor antigen p53 (Homo sapiens) (UniProt P04637). In words: ATG_p53_CIS: Attagene CIS-FACTORIAL HepG2 Assay for human p53 Transcription Factor (AID 2282994). As to conditions: HepG2 p53 cis-element reporter, Attagene mRNA; actives raise or lower the signal. A digest of the protocol:
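In HepG2 cells, reporter transcription units under cis-regulatory promoters were transiently introduced. Following 24 h treatment, RNA was processed to labelled, digested cDNA fragments read by capillary electrophoresis; fitting was bidirectional versus DMSO.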

A short description of experiment [5]: BSK_3C_TissueFactor: BioMAP Diversity Plus: 3C Assay for Tissue Factor Biomarker Activity (AID 2282997). The conditions noted are these: BioMAP 3C HUVEC, tissue factor biomarker readout; actives raise or lower the signal. A digest of the protocol:
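Readout: Tissue Factor ELISA. Cells: human primary umbilical vein endothelium. Time: 24 h after dosing. Analysis: bidirectional fit, DMSO baseline.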

Experiment [6] is described as follows: BSK_3C_uPAR: BioMAP Diversity Plus: 3C Assay for Urokinase-type plasminogen activator receptor (uPAR) Biomarker Activity (AID 2282998). The conditions noted are these: BioMAP 3C HUVEC, uPAR biomarker ELISA; actives raise or lower the signal. A digest of the protocol: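 Dose primary human umbilical vein endothelial cells, incubate 24 h, measure cell-surface uPAR by ELISA, then fit the signal in both directions against the DMSO negative control.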

A short description of experiment [7]: BSK_4H_Eotaxin3: BioMAP Diversity Plus: 4H Assay for Eotaxin 3 Biomarker Activity (AID 2283000).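 For outcome: CCL26 protein level quantified by ELISA in parallel with SRB cytotoxicity check.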 As to conditions: primary human endothelial cells (HUVEC); actives raise or lower the signal. A digest of the protocol:
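HUVEC, 24 h post-dose, ELISA for Eotaxin-3/CCL26. Gain or loss of signal fitted bidirectionally vs DMSO baseline.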

Read-out in experiment [8]: Intercellular Adhesion Molecule 1 (ICAM1), ICAM1 (gene 3383)
The experiment can be described thus: BSK_3C_ICAM1: BioMAP Diversity Plus: 3C Assay for Intercellular Adhesion Molecule 1 (ICAM1) Biomarker Activity (AID 2283003). As to conditions: primary human endothelial cells (HUVEC); actives raise or lower the signal. A digest of the protocol: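 ELISA readout of ICAM1 in human umbilical vein endothelial cells in the 3C system, taken 24 h post-dose. Gain or loss of signal versus DMSO was fitted in both directions, with SRB total-protein staining run in parallel.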

In experiment [9] the target is human Retinoic Acid Receptor beta (RARb), RARB (gene 5915) (UniProt P10826). The experiment can be described thus: ATG_RARb_TRANS: Attagene TRANS-FACTORIAL HepG2 Assay for human Retinoic Acid Receptor beta (AID 2283004; active = hit-call score of the fitted dose curve at least 0.9, where 1 is the maximum). The procedure, abridged:
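HepG2 cells transiently transfected with multiplexed GAL4-UAS reporter units expressing chimeric NR–Gal4 fusions; 24 h compound exposure. Reporter mRNA quantified by RT-PCR, 6-FAM labelling, HpaI digestion and capillary electrophoresis; gain-of-signal fitted against DMSO baseline.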

The target of experiment [10] is Retinoic acid receptor alpha (Homo sapiens) (UniProt P10276). The experiment can be described thus: ATG_RARa_TRANS: Attagene TRANS-FACTORIAL HepG2 Assay for human Retinoic Acid Receptor alpha (RARa) (AID 2283005; active = hit-call score of the fitted dose curve at least 0.9, where 1 is the maximum). The procedure, abridged: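 HepG2 transiently transfected with multiplex GAL4-UAS reporter units including a human RARa–GAL4 chimera; 24 h compound exposure. Reporter mRNA quantified by RT-PCR, 6-FAM labeling and capillary electrophoresis; gain of signal versus DMSO.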
Sequence of Retinoic acid receptor alpha (Homo sapiens) (P10276 whole entry, looked up, the tested form may be a part): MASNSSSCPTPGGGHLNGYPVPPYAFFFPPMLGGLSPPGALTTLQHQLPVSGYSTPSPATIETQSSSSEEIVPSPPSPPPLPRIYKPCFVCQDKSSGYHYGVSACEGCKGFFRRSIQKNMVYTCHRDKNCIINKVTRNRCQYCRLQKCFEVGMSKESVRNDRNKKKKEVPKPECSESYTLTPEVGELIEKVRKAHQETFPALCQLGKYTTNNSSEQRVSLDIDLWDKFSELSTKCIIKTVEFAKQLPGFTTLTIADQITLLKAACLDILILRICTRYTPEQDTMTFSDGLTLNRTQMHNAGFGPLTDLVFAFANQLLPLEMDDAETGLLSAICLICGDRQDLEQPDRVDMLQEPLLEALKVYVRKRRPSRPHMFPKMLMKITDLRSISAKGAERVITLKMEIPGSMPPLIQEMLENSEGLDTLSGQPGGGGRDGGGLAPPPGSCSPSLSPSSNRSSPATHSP

The nature of experiment [11]: BSK_3C_Proliferation: Cell Proliferation Assessment in the BioMAP Diversity Plus: 3C Assay (AID 2283006).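 For AC50: potency may reflect either rise or fall in cell number versus DMSO.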 As to conditions: primary human endothelial cells (HUVEC). A digest of the protocol:
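Proliferation as total protein: sulforhodamine B (0.1%) stain of TCA-fixed subconfluent human umbilical vein endothelial cells, absorbance 560 nm, 48 h after dosing. Activity fitted in both directions against DMSO baseline.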

The target of experiment [12] is Peroxisome proliferator-activated receptor gamma (Homo sapiens) (UniProt P37231). In words: ATG_PPARg_TRANS: Attagene TRANS-FACTORIAL HepG2 Assay for human Peroxisome Proliferator-activated Receptor-gamma (PPARg) (AID 2283007; active = hit-call score of the fitted dose curve at least 0.9, where 1 is the maximum). A digest of the protocol:
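Endpoint reflects upward reporter mRNA change versus DMSO controls. Setup: transiently transfected HepG2, GAL4-UAS reporters driven by chimeric NR-Gal4, 24 h incubation, RT-PCR with capillary electrophoresis read-out.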

Experiment [13] deals with human RAR-related Orphan Receptor beta (RORb), RORB (gene 6096) (UniProt Q92753). The experiment can be described thus: ATG_RORb_TRANS: Attagene TRANS-FACTORIAL HepG2 Assay for human RAR-related Orphan Receptor beta (RORb) (AID 2283010; active = hit-call score of the fitted dose curve at least 0.9, where 1 is the maximum). A digest of the protocol: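 Read-out is reporter mRNA induction, quantified by RT-PCR with fluorescent capillary electrophoresis, 24 h post-dose in transiently transfected HepG2 expressing exogenous NR-Gal4 chimera. Activity fitted upward versus DMSO.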
Sequence of human RAR-related Orphan Receptor beta (RORb), RORB (gene 6096) (Q92753 whole entry, looked up, the tested form may be a part): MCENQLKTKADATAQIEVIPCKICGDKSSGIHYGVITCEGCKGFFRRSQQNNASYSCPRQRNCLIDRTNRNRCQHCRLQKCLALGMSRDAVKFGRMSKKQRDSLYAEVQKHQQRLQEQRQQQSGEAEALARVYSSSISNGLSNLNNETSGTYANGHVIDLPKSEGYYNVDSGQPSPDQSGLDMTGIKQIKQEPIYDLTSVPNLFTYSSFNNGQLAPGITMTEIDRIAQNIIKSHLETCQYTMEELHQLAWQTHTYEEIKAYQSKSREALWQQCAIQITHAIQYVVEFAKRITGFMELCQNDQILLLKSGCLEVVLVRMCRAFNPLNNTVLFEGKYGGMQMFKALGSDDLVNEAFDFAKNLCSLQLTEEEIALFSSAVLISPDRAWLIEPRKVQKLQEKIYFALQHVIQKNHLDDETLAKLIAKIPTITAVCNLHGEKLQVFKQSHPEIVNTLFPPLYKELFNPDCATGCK

The nature of experiment [14]: BSK_3C_VCAM1: BioMAP Diversity Plus: 3C Assay for Vascular cell adhesion molecule 1 (VCAM1) Biomarker Activity (AID 2282999). As to conditions: BioMAP 3C HUVEC, VCAM1 ELISA, cytokine-stimulated; actives raise or lower the signal. A digest of the protocol:
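HUVEC primary cells, 24 h compound exposure; VCAM-1 by ELISA; gain/loss of signal fitted bidirectionally vs DMSO baseline.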
On the technique in general: In an ELISA, binding on a coated surface is turned into a signal by an enzyme label.

For experiment [15], the target named is human Retinoic Acid Receptor gamma (RARg), RARG (gene 5916) (UniProt P13631). The experiment can be described thus: ATG_RARg_TRANS: Attagene TRANS-FACTORIAL HepG2 Assay for human Retinoic Acid Receptor gamma (RARg) (AID 2283009; active = hit-call score of the fitted dose curve at least 0.9, where 1 is the maximum). A digest of the protocol: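 Transactivation of exogenous RARg-Gal4 fusion measured as reporter transcript induction after 24 h in transfected HepG2 cells. RNA reverse-transcribed, amplified, fluorescently labeled and resolved by capillary electrophoresis; increase relative to DMSO.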
Sequence of human Retinoic Acid Receptor gamma (RARg), RARG (gene 5916) (P13631 whole entry, looked up, the tested form may be a part): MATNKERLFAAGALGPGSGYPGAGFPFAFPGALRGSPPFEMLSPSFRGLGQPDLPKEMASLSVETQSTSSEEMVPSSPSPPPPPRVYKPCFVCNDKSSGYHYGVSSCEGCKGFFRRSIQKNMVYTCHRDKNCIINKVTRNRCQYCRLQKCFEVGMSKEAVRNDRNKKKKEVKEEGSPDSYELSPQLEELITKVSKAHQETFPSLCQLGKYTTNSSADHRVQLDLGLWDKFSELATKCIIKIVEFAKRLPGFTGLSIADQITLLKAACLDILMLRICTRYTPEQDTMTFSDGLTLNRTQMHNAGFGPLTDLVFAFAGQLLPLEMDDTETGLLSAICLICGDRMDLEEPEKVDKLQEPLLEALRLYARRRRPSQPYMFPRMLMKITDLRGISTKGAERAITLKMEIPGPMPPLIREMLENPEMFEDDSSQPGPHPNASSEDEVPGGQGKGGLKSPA

The target in experiment [16] is human RAR-related Orphan Receptor gamma (RORg), RORC (gene 6097) (UniProt P51449). In words: ATG_RORg_TRANS: Attagene TRANS-FACTORIAL HepG2 Assay for human RAR-related Orphan Receptor gamma (RORg) (AID 2283011; active = hit-call score of the fitted dose curve at least 0.9, where 1 is the maximum). The procedure, abridged:
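Readout: reporter transcript induction (RT-PCR, fluorescent primer extension, capillary electrophoresis) after 24 h compound exposure of transiently transfected HepG2 cells carrying a RORg-Gal4 chimera and GAL4-UAS reporters; DMSO served as baseline, with increasing signal fitted.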

Experiment [17] has as its target Nuclear receptor subfamily 1 group I member 2 (Homo sapiens) (UniProt O75469). The experiment can be described thus: ATG_PXR_TRANS: Attagene TRANS-FACTORIAL HepG2 Assay for human Pregnane X Receptor (PXR) (AID 2283008; active = hit-call score of the fitted dose curve at least 0.9, where 1 is the maximum). A digest of the protocol:
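Multiplexed TRANS reporter panel in HepG2; this component tracks PXR-Gal4-driven reporter mRNA after 24 h dosing, measured by RT-PCR with capillary electrophoresis fluorescence, fitted against DMSO.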

In experiment [18] the target is human Peroxisome Proliferator-activated Receptor delta (PPARd), PPARD (gene 5467) (UniProt Q03181). In words: ATG_PPARd_TRANS: Attagene TRANS-FACTORIAL HepG2 Assay for human Peroxisome Proliferator-activated Receptor delta (PPARd) (AID 2283002; active = hit-call score of the fitted dose curve at least 0.9, where 1 is the maximum). A digest of the protocol:
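Read-out: reporter mRNA induction, quantified by fluorescent RT-PCR products resolved by capillary electrophoresis. Human HepG2 liver cells carried transiently transfected Gal4-UAS reporter constructs with chimeric NR-Gal4 fusions. Cells were dosed for 24 h; DMSO served as baseline.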

Sequence of Myc proto-oncogene protein (Homo sapiens) (P01106 whole entry, looked up, the tested form may be a part): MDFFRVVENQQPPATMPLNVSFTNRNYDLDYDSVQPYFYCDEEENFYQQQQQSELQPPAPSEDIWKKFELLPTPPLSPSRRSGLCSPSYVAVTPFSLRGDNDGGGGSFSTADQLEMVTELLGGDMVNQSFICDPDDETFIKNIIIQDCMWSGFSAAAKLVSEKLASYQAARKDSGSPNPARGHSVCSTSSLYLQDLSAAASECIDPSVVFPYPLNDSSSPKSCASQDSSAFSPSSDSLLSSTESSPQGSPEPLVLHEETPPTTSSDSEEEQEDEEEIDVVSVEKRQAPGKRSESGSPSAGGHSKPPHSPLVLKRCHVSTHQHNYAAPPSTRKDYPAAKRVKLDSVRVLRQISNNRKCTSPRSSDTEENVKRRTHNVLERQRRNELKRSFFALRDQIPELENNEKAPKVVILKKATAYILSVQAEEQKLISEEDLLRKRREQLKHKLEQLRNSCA
Sequence of human Peroxisome Proliferator-activated Receptor delta (PPARd), PPARD (gene 5467) (Q03181 whole entry, looked up, the tested form may be a part): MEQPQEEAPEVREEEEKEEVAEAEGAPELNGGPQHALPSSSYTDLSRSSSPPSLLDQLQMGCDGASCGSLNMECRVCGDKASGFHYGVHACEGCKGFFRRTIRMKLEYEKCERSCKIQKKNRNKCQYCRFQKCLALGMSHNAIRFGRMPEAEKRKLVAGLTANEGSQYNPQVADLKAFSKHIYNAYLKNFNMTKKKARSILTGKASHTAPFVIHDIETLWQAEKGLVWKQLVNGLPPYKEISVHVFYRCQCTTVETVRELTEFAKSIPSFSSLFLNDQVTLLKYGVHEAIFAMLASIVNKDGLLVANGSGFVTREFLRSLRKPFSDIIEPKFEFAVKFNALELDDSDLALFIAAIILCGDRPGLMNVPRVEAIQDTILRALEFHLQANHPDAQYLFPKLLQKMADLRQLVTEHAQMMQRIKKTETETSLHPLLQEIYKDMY
Sequence of Cellular tumor antigen p53 (Homo sapiens) (P04637 whole entry, looked up, the tested form may be a part): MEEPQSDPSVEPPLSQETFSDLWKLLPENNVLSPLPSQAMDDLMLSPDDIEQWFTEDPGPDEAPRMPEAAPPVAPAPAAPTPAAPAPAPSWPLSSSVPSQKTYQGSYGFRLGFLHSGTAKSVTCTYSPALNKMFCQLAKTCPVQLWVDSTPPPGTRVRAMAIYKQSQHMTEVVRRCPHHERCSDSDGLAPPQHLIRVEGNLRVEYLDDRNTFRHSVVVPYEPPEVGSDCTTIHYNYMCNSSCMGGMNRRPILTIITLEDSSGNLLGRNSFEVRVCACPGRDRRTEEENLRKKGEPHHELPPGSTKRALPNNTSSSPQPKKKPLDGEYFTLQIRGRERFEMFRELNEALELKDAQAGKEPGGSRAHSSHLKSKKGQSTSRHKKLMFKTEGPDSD
Sequence of human RAR-related Orphan Receptor gamma (RORg), RORC (gene 6097) (P51449 whole entry, looked up, the tested form may be a part): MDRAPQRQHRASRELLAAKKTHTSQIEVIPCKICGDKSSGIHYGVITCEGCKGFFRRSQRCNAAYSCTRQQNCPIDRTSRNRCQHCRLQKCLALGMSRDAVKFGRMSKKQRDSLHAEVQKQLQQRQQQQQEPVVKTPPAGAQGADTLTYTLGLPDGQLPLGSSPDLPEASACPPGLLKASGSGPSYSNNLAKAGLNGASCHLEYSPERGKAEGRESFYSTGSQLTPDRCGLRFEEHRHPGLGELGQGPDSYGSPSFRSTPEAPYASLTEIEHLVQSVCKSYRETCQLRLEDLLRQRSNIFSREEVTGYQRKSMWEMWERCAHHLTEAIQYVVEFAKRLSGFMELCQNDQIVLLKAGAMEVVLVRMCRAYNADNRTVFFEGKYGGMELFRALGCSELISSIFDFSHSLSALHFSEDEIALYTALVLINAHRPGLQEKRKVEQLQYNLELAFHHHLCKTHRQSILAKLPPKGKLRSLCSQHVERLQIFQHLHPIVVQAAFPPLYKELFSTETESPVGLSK
Sequence of Peroxisome proliferator-activated receptor gamma (Homo sapiens) (P37231 whole entry, looked up, the tested form may be a part): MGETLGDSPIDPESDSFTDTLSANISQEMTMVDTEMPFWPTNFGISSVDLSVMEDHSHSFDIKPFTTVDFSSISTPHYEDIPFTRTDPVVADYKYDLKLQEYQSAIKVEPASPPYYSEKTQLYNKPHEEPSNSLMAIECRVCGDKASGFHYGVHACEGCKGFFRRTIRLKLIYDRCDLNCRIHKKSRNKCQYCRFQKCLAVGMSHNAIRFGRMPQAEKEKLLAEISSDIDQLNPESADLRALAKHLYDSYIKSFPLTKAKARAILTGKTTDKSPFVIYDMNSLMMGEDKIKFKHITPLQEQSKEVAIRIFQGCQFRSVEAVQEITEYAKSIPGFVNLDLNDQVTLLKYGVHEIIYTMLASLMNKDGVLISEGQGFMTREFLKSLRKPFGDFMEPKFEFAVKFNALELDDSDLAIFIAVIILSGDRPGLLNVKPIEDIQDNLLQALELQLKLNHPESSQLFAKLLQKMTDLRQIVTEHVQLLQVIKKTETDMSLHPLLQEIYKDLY
Sequence of Nuclear receptor subfamily 1 group I member 2 (Homo sapiens) (O75469 whole entry, looked up, the tested form may be a part): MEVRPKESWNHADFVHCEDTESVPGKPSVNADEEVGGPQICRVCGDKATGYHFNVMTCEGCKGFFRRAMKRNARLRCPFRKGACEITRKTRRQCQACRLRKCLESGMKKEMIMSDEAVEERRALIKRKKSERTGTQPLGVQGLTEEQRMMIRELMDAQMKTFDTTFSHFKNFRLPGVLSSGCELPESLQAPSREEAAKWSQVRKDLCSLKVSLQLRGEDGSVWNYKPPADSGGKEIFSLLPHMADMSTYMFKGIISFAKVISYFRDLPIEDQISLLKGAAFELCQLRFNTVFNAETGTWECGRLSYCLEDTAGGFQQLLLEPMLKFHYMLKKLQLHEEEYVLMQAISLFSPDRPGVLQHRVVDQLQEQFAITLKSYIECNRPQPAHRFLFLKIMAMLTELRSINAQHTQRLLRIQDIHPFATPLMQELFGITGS
Sequence of human Peroxisome Proliferator-activated Receptor alpha (PPARa), PPARA (gene 5465) (Q07869 whole entry, looked up): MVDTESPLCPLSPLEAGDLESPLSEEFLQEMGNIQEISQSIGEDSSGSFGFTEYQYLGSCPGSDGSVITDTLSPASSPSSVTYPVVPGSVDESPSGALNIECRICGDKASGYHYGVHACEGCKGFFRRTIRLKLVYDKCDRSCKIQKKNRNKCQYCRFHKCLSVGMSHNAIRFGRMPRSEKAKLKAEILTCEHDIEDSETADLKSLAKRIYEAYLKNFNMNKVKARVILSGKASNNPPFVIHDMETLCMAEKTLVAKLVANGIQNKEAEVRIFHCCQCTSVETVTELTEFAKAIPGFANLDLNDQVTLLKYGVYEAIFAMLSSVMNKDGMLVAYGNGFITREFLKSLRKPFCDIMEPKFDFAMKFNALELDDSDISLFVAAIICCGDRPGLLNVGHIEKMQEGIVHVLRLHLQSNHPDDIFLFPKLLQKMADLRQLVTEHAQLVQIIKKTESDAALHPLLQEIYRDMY

Consider `CC(C)=CCC/C(C)=C/CO`, for which the compound was called inactive in experiment [1].

As for `CC[C@H](C)C(=O)O[C@H]1C[C@@H](C)C=C2C=C[C@H](C)[C@H](CC[C@@H]3C[C@@H](O)CC(=O)O3)[C@H]21`, the outcome in experiment [1] was inactive.

Take `CC(C)CCCCCCOC(=O)c1ccc(C(=O)OCCCCCCC(C)C)c(C(=O)OCCCCCCC(C)C)c1`: the call in experiment [2], in experiment [3], in experiment [4], in [5], in experiment [6] and in experiment [7] was inactive. The result in experiment [8], in experiment [9], in [10], in experiment [11], in [12] and in experiment [13] was inactive.

As to `CCCCC(CC)COC(=O)c1ccc(C(=O)OCC(CC)CCCC)cc1` (stereo unspecified), the compound was classed as inactive in [2], in [3], in experiment [6], in experiment [14], in experiment [7] and in experiment [8]. Besides, the outcome in experiment [10], in experiment [11], in experiment [15], in experiment [13] and in experiment [16] was inactive.

In the case of `CC(C)(O)c1coc(S(=O)(=O)NC(=O)Nc2c3c(cc4c2CCC4)CCC3)c1`, the compound was classed as inactive in [2], in experiment [3], in experiment [4], in experiment [6], in [7] and in [8]. The result in [11], in experiment [15], in [13] and in experiment [16] was inactive. Also, the figures for the half-maximal activity concentration (AC50) in [12] and in experiment [17] were 44.9 µM (active) and 19.3 µM (active), respectively.

With `CC(C)=CCCC(C)=CC=O`, the outcome in [2], in experiment [4], in [6], in experiment [7], in [18] and in experiment [8] was inactive. For the same compound, the result in experiment [11] and in experiment [16] was inactive. Besides, the figures for the half-maximal activity concentration (AC50) in experiment [3], in experiment [12] and in experiment [17] were 62.4 µM (active), 21 µM (active) and 4.42 µM (active), respectively.

As for `C=CC(=C)CCC=C(C)C`, the outcome in experiment [2], in experiment [3], in experiment [4], in experiment [6], in experiment [7] and in experiment [8] was inactive. Further, the result in experiment [11], in experiment [17] and in experiment [16] was inactive.

Consider `Cc1[nH]cnc1C[C@H]1CCc2c(C)c3ccccc3n2C1=O`, for which the compound was called inactive in [2], in experiment [3], in experiment [18], in experiment [8], in [10] and in experiment [17]. The compound was called inactive in [15]. Besides, the AC50 in experiment [4] was 7.45 µM (active); in experiment [6], 27.4 µM (active); in experiment [7] it was 29.6 µM (active); in experiment [11], 26.1 µM (active).

For `O=C1CCC(N2C(=O)c3ccccc3C2=O)C(=O)N1` (stereo unspecified), the compound was called inactive in [2], in [3], in experiment [5], in [6], in experiment [7] and in experiment [18]. The outcome in [8] and in experiment [11] was inactive.
